Here are results for 20 compounds from PubChem BioAssay (Tox21).

The test system of assay [1] is thyroid hormone receptor (rat, GH3 cells). Description: qHTS assay to identify small molecule agonists of the thyroid receptor (TR) signaling pathway (AID 743066; calls by dose curve). (In general: In qHTS, concentration-response curves come from the screen itself.)
Assay [2] is described as follows: qHTS assay to identify small molecule antagonists of the estrogen receptor alpha (ER-alpha) signaling pathway - cell viability counter screen (AID 743074; calls by dose curve;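 note: HEK293 cells carrying ER-alpha-UAS-bla reporter stimulated with 17beta-estradiol; nearly all actives have a fitted effect of over 45% in size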).
A short description of assay [3]: qHTS assay to identify small molecule antagonists of the estrogen receptor alpha (ER-alpha) signaling pathway using the BG1 cell line - cell viability counter screen (AID 743081).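 Note: compound given together with 17beta-estradiol as the ER stimulus; series mostly up to about 70 µM; nearly all actives have a fitted effect of over 45% in size.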
A further assay deals with Aromatase (Homo sapiens) (UniProt P11511). Kind of assay: qHTS assay to identify aromatase inhibitors (AID 743083). Note: series mostly up to about 70 µM; nearly all actives have a fitted effect of over 55% in size.
Assay [4] in a line: qHTS assay to identify aromatase inhibitors - cell viability counter screen (AID 743084).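 Note: cells stimulated with testosterone during compound exposure; nearly all actives have a fitted effect of over 55% in size.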
Assay [5] concerns the target Aryl hydrocarbon receptor (Homo sapiens) (UniProt P35869). Kind of assay: qHTS assay to identify small molecule that activate the aryl hydrocarbon receptor (AhR) signaling pathway (AID 743085).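 Note: HG2L7.5c1 human HepG2 liver cells with stably integrated DRE-driven firefly reporter; series mostly up to about 70 µM; nearly all actives have a fitted effect of over 15% in size.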 The method in brief: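 A multiplexed format paired cell viability (CellTiter-Fluor fluorescence) with AhR-dependent luciferase output (ONE-Glo luminescence) in the same wells of HepG2 DRE-luc cells after 24 h compound exposure at 37C.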

The nature of assay [6]: qHTS assay to identify small molecule that activate the aryl hydrocarbon receptor (AhR) signaling pathway - cell viability counter screen (AID 743086).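 Note: HepG2 liver cells carrying the AhR DRE luciferase reporter; series mostly up to about 70 µM; nearly all actives have a fitted effect of over 45% in size.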 In short, it runs like this:
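HepG2-AhR-luc (HG2L7.5c1) cells, 4000/well, treated 24 h at 37 C with compound; viability measured as CellTiter-Fluor fluorescence after 30 min in the same wells as the luciferase read.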

Assay [7] in a line: qHTS assay to identify small molecule antagonists of the peroxisome proliferator-activated receptor gamma (PPARg) signaling pathway - cell viability counter screen (AID 743194). Note: nearly all actives have a fitted effect of over 55% in size. In short, it runs like this: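 Cytotoxicity counter screen in PPARg-bla HEK293H cells, same wells as reporter assay. Compounds plus 50 nM rosiglitazone (final) for 17 h at 37 C, then viability read by CellTiter-Glo luminescence.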

Assay [8] is described as follows: qHTS assay for small molecule activators of the heat shock response signaling pathway - cell viability counter screen (AID 743209). Note: nearly all actives have a fitted effect of over 50% in size. The method in brief:
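HSE-bla HeLa; 1500 cells/well; overnight 37 C, 5% CO2; compound 5 h 37 C; LiveBLAzer B/G substrate 2.5 h RT; CellTiter-Glo 30 min RT; luminescence.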

Assay [9] in a line: qHTS assay for small molecule activators of the heat shock response signaling pathway (AID 743210; active = well fitted activation curve with a large enough effect in the signal ratio in the repeat runs, with a control signal flat, not every such curve was filed as active; the % refers to the signal ratio;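 note: HeLa cells with beta-lactamase reporter driven by heat shock elements; series mostly up to about 63 µM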). In short, it runs like this:
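Beta-lactamase reporter read-out: FRET substrate fluorescence after 2.5 h at RT, following 5 h compound treatment at 37 C of HeLa cells carrying HSE-driven bla reporter; quantitative HTS format.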

Assay [10] is described as follows: qHTS assay to identify small molecule agonists of the peroxisome proliferator-activated receptor delta (PPARd) signaling pathway - cell viability counter screen (AID 743211). Note: nearly all actives have a fitted effect of over 55% in size. In short, it runs like this: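 Tox21 library compounds, delivered in DMSO, were incubated 17 h with PPARd-bla HEK293H cells; cytotoxicity was taken from CellTiter-Glo luminescence read 30 min after reagent addition.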

The nature of assay [11]: qHTS assay for small molecule agonists of the antioxidant response element (ARE) signaling pathway - cell viability counter screen (AID 743203; calls by dose curve; note: nearly all actives have a fitted effect of over 55% in size). In short, it runs like this: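 Luminescence read-out (CellTiter-Glo, 30 min at room temperature) measured cell viability in the same wells as the ARE beta-lactamase reporter. HepG2 ARE-bla cells were treated with compounds for 16 hrs at 37C/5% CO2.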

The target in assay [12] is Estrogen receptor (Homo sapiens) (UniProt P03372). Kind of assay: qHTS assay to identify small molecule antagonists of the estrogen receptor alpha (ER-alpha) signaling pathway (AID 743069; active = well fitted curve in the direction sought with a large enough effect in the signal ratio in the repeat runs, not every such curve was filed as active; the % refers to the signal ratio). In short, it runs like this:
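Beta-lactamase FRET fluorescence is read after 2 hr at room temperature with LiveBLAzer B/G substrate. Before that, ER-alpha-bla HEK293 cells sit 4 hr after plating, then receive compound plus 17beta-estradiol and incubate 18 hr at 37C.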

Assay [13] shares this target. Kind of assay: qHTS assay to identify small molecule agonists of the estrogen receptor alpha (ER-alpha) signaling pathway (AID 743075; calls by dose curve;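 note: HEK293 GripTite cells with ER-alpha and UAS-driven beta-lactamase reporter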).
The target is the same in assay [14]. Description: qHTS assay to identify small molecule agonists of the estrogen receptor alpha (ER-alpha) signaling pathway using the BG1 cell line (AID 743079). Note: nearly all actives have a fitted effect of over 20% in size.
A short description of assay [15]: qHTS assay to identify small molecule antagonists of the estrogen receptor alpha (ER-alpha) signaling pathway using the BG1 cell line (AID 743080; calls by dose curve;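 note: BG1 cells stimulated with 17beta-estradiol alongside compound; series mostly up to about 70 µM; nearly all actives have a fitted effect of over 25% in size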). The method in brief:
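Quantitative HTS on the Tox21 10K library: BG1 cells with endogenous ER-alpha and ERE-luciferase reporter, 17beta-estradiol stimulation, 21.5 h compound exposure, luminescence endpoint with parallel fluorescence cytotoxicity counter-read.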

The target of assay [16] is Peroxisome proliferator-activated receptor gamma (Homo sapiens) (UniProt P37231). Kind of assay: qHTS assay to identify small molecule agonists of the peroxisome proliferator-activated receptor gamma (PPARg) signaling pathway (AID 743094; active = well fitted activation curve with a large enough effect in the signal ratio in the repeat runs, not every such curve was filed as active; the % refers to the signal ratio; note: potency is the fitted concentration of half-maximal effect). In short, it runs like this:
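HEK293H PPARg-bla cells, 5 h settle at 37C/5% CO2; compound (DMSO) 17 h, 37C; B/G FRET substrate 1 h RT; fluorescence intensity read-out. qHTS format.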

The target is the same in assay [17]. Kind of assay: qHTS assay to identify small molecule antagonists of the peroxisome proliferator-activated receptor gamma (PPARg) signaling pathway (AID 743191; calls by dose curve; note: series mostly up to about 63 µM; nearly all actives have a fitted effect of over 30% in size). The method in brief: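 GeneBLAzer PPARg UAS-bla HEK293H cells, 5 h post-plating, exposed to compounds 17 h at 37C. LiveBLAzer B/G FRET substrate added for 1 h at room temperature; beta-lactamase reporter read by fluorescence intensity.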

The nature of assay [18]: qHTS assay for small molecule agonists of the antioxidant response element (ARE) signaling pathway (AID 743202; active = well fitted activation curve with a large enough effect in the signal ratio in the repeat runs, not every such curve was filed as active; the % refers to the signal ratio). In short, it runs like this: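 HepG2 ARE-bla reporter line, 2,000 cells/well; 5 h preincubation 37 C/5% CO2; compound (DMSO) 16 h 37 C; B/G FRET substrate 2 h RT; fluorescence intensity.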

Molecules are shown by their SMILES. Records with an inconclusive call do not appear. Activity calls are given as the source filed them. Unless noted, calls come from the whole dose curve; as a rule, active = well fitted curve in the direction sought with a large enough effect in the repeat runs; inconclusive = weak or mixed curves; inactive = no such curve, though single readings can be large; an effect the other way counts as inactive or inconclusive.

Aromatase (Homo sapiens), sequence (P11511 whole entry, looked up): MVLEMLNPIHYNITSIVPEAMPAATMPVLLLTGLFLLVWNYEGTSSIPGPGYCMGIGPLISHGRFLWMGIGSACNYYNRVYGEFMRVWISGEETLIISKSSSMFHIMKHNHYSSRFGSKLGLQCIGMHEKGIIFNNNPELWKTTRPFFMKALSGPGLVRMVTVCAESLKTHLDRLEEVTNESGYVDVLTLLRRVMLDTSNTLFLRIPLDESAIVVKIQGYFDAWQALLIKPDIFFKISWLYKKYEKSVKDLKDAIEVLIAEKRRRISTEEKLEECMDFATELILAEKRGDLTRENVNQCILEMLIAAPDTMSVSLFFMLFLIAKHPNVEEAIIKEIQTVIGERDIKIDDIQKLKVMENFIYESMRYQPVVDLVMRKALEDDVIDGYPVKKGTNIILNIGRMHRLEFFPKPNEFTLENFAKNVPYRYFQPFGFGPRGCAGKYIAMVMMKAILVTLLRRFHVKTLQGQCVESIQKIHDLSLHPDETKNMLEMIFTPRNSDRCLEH
Aryl hydrocarbon receptor (Homo sapiens), sequence (P35869 whole entry, looked up): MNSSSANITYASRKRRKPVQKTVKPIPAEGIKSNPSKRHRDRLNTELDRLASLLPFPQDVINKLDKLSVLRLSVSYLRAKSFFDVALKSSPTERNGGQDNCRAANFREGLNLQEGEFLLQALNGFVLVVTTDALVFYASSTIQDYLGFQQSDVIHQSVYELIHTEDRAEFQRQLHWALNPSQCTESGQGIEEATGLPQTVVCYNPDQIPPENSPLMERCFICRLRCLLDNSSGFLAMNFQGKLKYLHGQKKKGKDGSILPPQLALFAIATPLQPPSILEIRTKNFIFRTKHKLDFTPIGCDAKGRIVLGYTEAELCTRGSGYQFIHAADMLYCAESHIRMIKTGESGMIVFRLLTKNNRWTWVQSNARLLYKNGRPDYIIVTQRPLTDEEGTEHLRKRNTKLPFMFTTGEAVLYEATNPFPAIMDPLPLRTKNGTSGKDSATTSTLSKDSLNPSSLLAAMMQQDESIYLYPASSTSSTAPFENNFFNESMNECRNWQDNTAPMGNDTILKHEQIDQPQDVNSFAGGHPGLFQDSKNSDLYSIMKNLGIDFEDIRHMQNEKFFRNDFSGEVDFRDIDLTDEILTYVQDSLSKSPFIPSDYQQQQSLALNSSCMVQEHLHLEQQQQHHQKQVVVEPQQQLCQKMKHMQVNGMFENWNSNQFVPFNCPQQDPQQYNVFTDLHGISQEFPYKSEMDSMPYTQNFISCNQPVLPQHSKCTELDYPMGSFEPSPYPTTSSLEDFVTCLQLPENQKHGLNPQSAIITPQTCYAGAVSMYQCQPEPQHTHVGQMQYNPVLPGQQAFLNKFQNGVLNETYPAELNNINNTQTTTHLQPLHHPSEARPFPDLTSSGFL
Estrogen receptor (Homo sapiens), sequence (P03372 whole entry, looked up): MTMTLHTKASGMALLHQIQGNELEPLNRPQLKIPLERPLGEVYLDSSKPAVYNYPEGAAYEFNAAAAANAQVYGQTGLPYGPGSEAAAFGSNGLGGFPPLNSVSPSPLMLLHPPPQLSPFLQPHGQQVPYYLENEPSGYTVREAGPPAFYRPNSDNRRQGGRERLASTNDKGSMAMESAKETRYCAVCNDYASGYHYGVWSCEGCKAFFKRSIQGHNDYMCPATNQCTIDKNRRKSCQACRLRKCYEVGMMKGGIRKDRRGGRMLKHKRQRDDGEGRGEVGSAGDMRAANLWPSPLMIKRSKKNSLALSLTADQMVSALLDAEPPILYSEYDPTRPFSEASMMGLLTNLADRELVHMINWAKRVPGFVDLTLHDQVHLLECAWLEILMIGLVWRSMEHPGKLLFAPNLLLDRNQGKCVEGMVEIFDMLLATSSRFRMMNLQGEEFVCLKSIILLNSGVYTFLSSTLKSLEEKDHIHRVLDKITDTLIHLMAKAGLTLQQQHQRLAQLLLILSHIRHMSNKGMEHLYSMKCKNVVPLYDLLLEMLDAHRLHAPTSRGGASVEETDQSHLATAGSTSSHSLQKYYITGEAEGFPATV
Peroxisome proliferator-activated receptor gamma (Homo sapiens), sequence (P37231 whole entry, looked up): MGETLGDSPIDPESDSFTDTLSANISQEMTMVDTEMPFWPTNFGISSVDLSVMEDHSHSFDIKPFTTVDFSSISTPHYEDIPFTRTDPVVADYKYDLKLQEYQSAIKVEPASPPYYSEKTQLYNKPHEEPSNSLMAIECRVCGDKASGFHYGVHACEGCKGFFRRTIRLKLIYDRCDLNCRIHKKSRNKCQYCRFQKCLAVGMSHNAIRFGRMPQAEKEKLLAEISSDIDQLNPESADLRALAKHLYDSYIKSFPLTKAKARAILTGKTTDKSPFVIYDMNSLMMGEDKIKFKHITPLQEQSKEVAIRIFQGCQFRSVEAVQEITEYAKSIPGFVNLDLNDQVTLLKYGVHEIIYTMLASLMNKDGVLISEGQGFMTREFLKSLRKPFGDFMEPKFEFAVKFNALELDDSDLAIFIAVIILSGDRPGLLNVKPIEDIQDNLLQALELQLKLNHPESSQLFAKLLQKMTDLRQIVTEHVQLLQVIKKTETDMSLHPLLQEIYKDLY

For `CC[N+](CC)(CC)CCOc1cccc(OCC[N+](CC)(CC)CC)c1OCC[N+](CC)(CC)CC`, the result (in assay [1]; in assay [3]; with Aromatase (Homo sapiens); in assay [7]; in assay [8]; in assay [9]) was inactive. Also, the call in [10] was inactive. For the same compound, the Potency entry in assay [2], in assay [4], in [5] and in [6] was “inactive” throughout.

Consider `CCCC(=O)O[C@]1(C(=O)CC)CC[C@H]2[C@@H]3CCC4=CC(=O)CC[C@]4(C)[C@H]3[C@@H](O)C[C@@]21C`, for which the result in assay [7], in assay [11], in assay [8] and in assay [9] was inactive.

Consider `CC(COc1ccccc1)NN` (centres undefined), for which the Potency result in assay [12], in [2], in [13], in assay [14], in assay [15] and in assay [4] was “inactive” in each case. Also, the Potency entry in [6] and in assay [16] was “inactive” each time. For the same compound, the result (in [3]; in the assay with Aromatase (Homo sapiens); in [7]; in assay [11]; in assay [8]; in [9]) was inactive. Moreover, the compound was classed as inactive in [10].

`CCCCc1nc(Cl)c(CO)n1Cc1ccc(-c2ccccc2-c2nn[nH]n2)cc1`: the Potency entry in assay [2], in [4], in assay [5], in assay [6] and in [17] was “inactive” each time. Also, the outcome (in assay [3]; in the assay with Aromatase (Homo sapiens); in assay [7]; in [11]; in assay [9]; in assay [10]) was inactive. For the same compound, the Potency in assay [16] is 23.9 µM (active).

Take `CCOc1c(N2CCOCC2)cnn(C)c1=O`: the call in assay [7], in assay [11], in assay [8], in [9] and in assay [10] was inactive. Further, the Potency result in [18] is “inactive”.

Regarding `CNCC(O)c1ccc(O)c(O)c1` (centres undefined), the Potency result in assay [17] and in assay [18] was “inactive” throughout. Also, the compound was classed as inactive in assay [7], in assay [11], in [8], in [9] and in [10].

For `CCN(Cc1ccccc1)c1ccccc1`, the Potency entry in assay [12], in assay [2], in [13], in assay [14], in [15] and in assay [4] was “inactive” each time. Moreover, the Potency result in assay [5], in assay [6], in [17] and in assay [18] was “inactive” in each case. Moreover, the compound was classed as inactive (in [3]; in the assay with Aromatase (Homo sapiens); in [7]; in [11]; in [8]; in [9]). Further, the call in [10] was inactive.

For the compound `Cc1ccc(-c2ccccc2C#N)cc1`, the Potency entry in assay [17] and in [18] was “inactive” throughout. Moreover, the outcome in assay [7], in assay [8], in assay [9] and in [10] was inactive.

Turning to `NC(=O)NC1N=C([O][Al])NC1=O` (centres undefined), the Potency result in assay [17] is “inactive”. The result in assay [7], in assay [11] and in assay [10] was inactive.

As for `NC(=O)Cc1cccc2ccccc12`, the Potency result in assay [2], in [4], in [5], in assay [6] and in assay [17] was “inactive” in each case. Also, the outcome (in assay [3]; with Aromatase (Homo sapiens); in [7]; in assay [8]; in [9]; in [10]) was inactive.

With `NO`, the Potency entry in assay [2], in [4], in [5] and in [6] was “inactive” in each case. Further, the result (in assay [3]; with Aromatase (Homo sapiens); in [7]; in assay [11]; in assay [8]; in assay [9]) was inactive. The call in assay [10] was inactive.

In the case of `Clc1cc(Cl)cc(Cl)c1`, the Potency result in assay [12], in [2], in [13], in assay [14], in assay [15] and in [4] was “inactive” each time. Moreover, the Potency result in assay [5], in assay [6] and in assay [18] was “inactive” each time. In addition, the compound was classed as inactive (in assay [3]; with Aromatase (Homo sapiens); in assay [7]; in assay [11]; in assay [8]; in assay [9]). Further, the result in assay [10] was inactive.

With `CCOC(=O)C(=O)CCCCCCl`, the Potency result in assay [17] and in assay [18] was “inactive” throughout. Further, the outcome in assay [7], in [8], in assay [9] and in assay [10] was inactive.

On to `CC(=O)Nc1ccc(OCC(O)CNC(C)C)cc1` (centres undefined), for which the Potency result in assay [2], in [4], in assay [5], in assay [6], in assay [16] and in [17] was “inactive” throughout. The Potency result in [18] is “inactive”. In addition, the call (in [3]; with Aromatase (Homo sapiens); in [7]; in [11]; in [8]; in [9]) was inactive. Further, the compound was called inactive in [10].

Regarding `C=C(C)C(=O)OCC(O)CO` (centres undefined), the Potency result in assay [17] and in assay [18] was “inactive” each time. For the same compound, the result in assay [7], in assay [11], in assay [8], in assay [9] and in assay [10] was inactive.

On to `CCN(CC#N)c1cccc(C)c1`, for which the Potency entry in [12], in assay [2], in [13], in assay [14], in assay [15] and in assay [4] was “inactive” each time. Also, the Potency result in assay [5] and in [6] was “inactive” each time. The compound was called inactive (in [3]; with Aromatase (Homo sapiens); in [7]; in [11]; in assay [8]; in assay [9]). Besides, in [10], the result was inactive.

Consider `CN1C(C)(C)CC(O)CC1(C)C`, for which the Potency entry in [12], in [2], in assay [13], in assay [14], in [15] and in assay [4] was “inactive” throughout. Also, the Potency result in assay [6] and in assay [18] was “inactive” throughout. The compound was classed as inactive (in [3]; in the assay with Aromatase (Homo sapiens); in [7]; in assay [11]; in assay [8]; in [9]). Moreover, the call in [10] was inactive.

On to `Cc1ccnc(NS(=O)(=O)c2ccc(N)cc2)n1`, for which the Potency result in [12], in [2], in assay [13], in assay [14], in [15] and in [4] was “inactive” throughout. Further, the Potency entry in [6], in [16] and in [17] was “inactive” throughout. For the same compound, the compound was called inactive (in assay [3]; with Aromatase (Homo sapiens); in assay [7]; in assay [11]; in [8]; in [9]). In assay [10], the result was inactive.

Turning to `Cc1coc2ccccc2c1=O`, the Potency entry in [17] and in assay [18] was “inactive” in each case. Also, the compound was called inactive in [7], in [11], in [8], in assay [9] and in [10].

`C[N+](C)(C)CCCCCCCCCC[N+](C)(C)C`: the Potency entry in [12], in assay [2], in assay [13], in assay [14], in assay [15] and in [4] was “inactive” in each case. The Potency result in [6], in assay [16] and in assay [18] was “inactive” in each case. Moreover, the compound was called inactive in assay [3], in [7], in [11], in assay [8] and in assay [10].
